Holding throughout (assay type): functional
The target of assay [1] is Solute carrier family 2, facilitated glucose transporter member 1 (Homo sapiens) (UniProt P11166). As to the kind of experiment: ST_JUDE_LEISH: Cytotoxicity at 2uM final concentration against transgenic Leishmania Mexicana promastigotes LmGLUT1 that are glucose transport deficient and complemented with the human glucose transporter GLUT1. Activity is measured by DNA content using SYBR green in vitro.

Assay [2] concerns the target Hexose transporter 1 (Plasmodium falciparum) (UniProt O97467). As to the kind of experiment: ST_JUDE_LEISH: Cytotoxicity at 2uM final concentration against transgenic Leishmania Mexicana promastigotes LmPfHT that are glucose transport deficient and complemented with the Plasmodium falciparum hexose transporter. Activity is measured by DNA content using SYBR green in vitro.

The target in assay [3] is Glucose transporter (Leishmania mexicana) (UniProt O61059). As to the kind of experiment: ST_JUDE_LEISH: Cytotoxicity at 2uM final concentration against transgenic Leishmania Mexicana promastigotes LmGT2 that are glucose transport deficient and complemented with the L. Mexicana glucose transporter 2. Activity is measured by DNA content using SYBR green in vitro.

Solute carrier family 2, facilitated glucose transporter member 1 (Homo sapiens), sequence (P11166 whole entry): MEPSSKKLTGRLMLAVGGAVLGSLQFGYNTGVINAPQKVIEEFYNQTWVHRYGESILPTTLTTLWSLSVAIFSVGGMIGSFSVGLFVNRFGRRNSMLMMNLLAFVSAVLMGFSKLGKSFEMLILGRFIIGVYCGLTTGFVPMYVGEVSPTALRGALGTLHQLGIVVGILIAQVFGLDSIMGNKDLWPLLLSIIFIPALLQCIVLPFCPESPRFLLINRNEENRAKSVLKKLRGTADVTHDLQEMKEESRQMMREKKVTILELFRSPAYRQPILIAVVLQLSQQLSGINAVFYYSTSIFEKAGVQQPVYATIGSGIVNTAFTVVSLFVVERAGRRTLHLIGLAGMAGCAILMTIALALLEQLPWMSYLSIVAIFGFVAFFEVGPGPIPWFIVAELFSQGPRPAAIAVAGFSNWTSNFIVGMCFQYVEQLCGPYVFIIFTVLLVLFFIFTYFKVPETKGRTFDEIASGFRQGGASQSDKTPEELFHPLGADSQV

As to `COc1ccc(-c2ccc(CNC(=O)c3ccc(C#N)cc3)c(F)c2)cc1CN1CCCN(C)CC1`, the figures for the inhibition in assay [1], in assay [2] and in assay [3] were 0.92%, 0.66% and -3.44%, respectively.
In the case of `OC(CN(Cc1ccccc1)Cc1ccccc1)Cn1c2ccc(Cl)cc2c2cc(Cl)ccc21` (stereo unspecified), the inhibition in assay [1] is -0.34%; in assay [2], 0.27%; in assay [3], 1.37%.
`O=C(/C=C/c1ccc(Cl)c(Cl)c1)NCCCCCN1CCCC(CNS(=O)(=O)c2cccc(C(F)(F)F)c2)C1` (stereo unspecified): the values for the inhibition in assay [1], in assay [2] and in assay [3] were -0.87%, -0.18% and -1.57%, respectively.
The matching figures for `CN(C)c1ccc(-c2csc(C(=O)NCC3CCN(Cc4ccc(C(C)(C)C)cc4)C3)c2)cc1` (stereo unspecified): -1.07%, -1.85% and -1.57%.
Turning to `O=C(Nc1ccc(-c2cccc(-c3nc4cc(F)ccc4[nH]3)c2)cc1)Nc1ccsc1`, the inhibition was found to be 5.02% in assay [1], 6.71% in assay [2] and 0.78% in assay [3].
In the case of `COc1cccc(CNC(=O)[C@@H]2CN(C(=O)c3ccccc3)CCN2)c1`, the inhibition is -0.92% in assay [1], 0.03% in assay [2] and 0.71% in assay [3].
For the compound `CN1CCN(CC(=O)Nc2cccc(-c3ccc(-c4nc5cc(F)ccc5[nH]4)cc3)c2)CC1`, the inhibition is -1.54% in assay [1], 0.97% in assay [2] and 3% in assay [3].
For the compound `COc1ccc(Nc2nc(NC3CCCC3)cc(-c3ccc(OC)cc3)n2)cc1`, the inhibition was -0.76% in assay [1], 0.56% in assay [2] and -0.75% in assay [3].
For the compound `N=C(N)NCCN(Cc1ccccc1)c1ccccc1`, the inhibition in assay [1] is 2.42%; in assay [2] it was 1.13%; in assay [3], 2.3%.
In the case of `CCOCCCn1c(=N)c(C(=O)NC(C)c2ccccc2)cc2c(=O)n3cccc(C)c3nc21` (stereo unspecified), the inhibition in assay [1] was 7.84%; in assay [2], 6.01%; in assay [3], 3.81%.
`Cc1ccc(O)c(C(=O)c2cnc3c(c2)c(-c2ccc(F)cc2)c(C#N)c(=O)n3C)c1`: the inhibition in assay [1] was determined as 8.51%; in assay [2], 4.73%; in assay [3], 1.51%.
For the compound `Cc1cc(CNCCCCCCCNCc2cccc([N+](=O)[O-])c2)ccc1O`, the inhibition in assay [1] was 2.48%; in assay [2] it was 1.23%; in assay [3], -1.43%.
Turning to `O=C(Nc1ccc(OC(F)(F)F)cc1)Nc1ccc([N+](=O)[O-])cc1`, the values for the inhibition in assay [1], in assay [2] and in assay [3] were 1.82%, 2.15% and 1.9%, respectively.
On to `CC1(C)N=C(N)N=C(Nc2ccc(Cl)cc2)N1`, for which the inhibition in assay [1] was found to be 14.5%; in assay [2], 14.3%; in assay [3] it was 11.4%.
Turning to `CC(C)(C)c1ccc(CNC(=O)c2ccc(CNC3CCC(N)CC3)s2)cc1` (stereo unspecified), the inhibition in assay [1] is -0.19%; in assay [2] it was 0.91%; in assay [3], 0.31%.
Regarding `COc1ccc2ncc(F)c(CCN3CCC(NCc4cnc5c(c4)NC(=O)CS5)CC3)c2c1`, the inhibition in assay [1] was determined as 1.52%; in assay [2] it was 2.49%; in assay [3] it was 2.03%.
The matching figures for `Cc1ccccc1C1CCN(C2CCC(NC(=O)/C=C/c3cccc(F)c3)CC2)CC1` (stereo unspecified): 6.96%, 8.22% and 7.51%.
The like results for `CCOc1ccccc1C=CC(=O)Nc1ccc2nc(N3CCN(C)CC3)cc(C)c2c1` were, in that order, 5.87%, 2.96% and 4.24%.
On to `CNc1nc(N/N=C/c2cc([N+](=O)[O-])c(Cl)cc2Cl)nc(Nc2cccc(C(F)(F)F)c2)n1`, for which the inhibition in assay [1] is 4.8%; in assay [2], 2.41%; in assay [3], 0.84%.
`COc1ccc(-c2ccc(NC(=O)c3ccc(F)cc3)cc2)cc1CN1CCCN(C)CC1`: the inhibition was determined as 6.26% in assay [1], 3.81% in assay [2] and 2.87% in assay [3].
Regarding `CCCNCc1ccc(-c2ccc(CN(CCOC)C(=O)COc3ccccc3Cl)cc2)nc1`, the inhibition is -0.3% in assay [1], 1.54% in assay [2] and -1.95% in assay [3].
The matching figures for `O=C(Nc1ccc(-c2nc3ccccc3[nH]2)cc1)c1ccc(S(=O)(=O)N2CCCCCC2)cc1`: 1.06%, 2.45% and 1.91%.
The like results for `CC1CCc2c(C(=O)N3CCc4ccccc4C3)csc2C1` (stereo unspecified) were, in that order, 1.39%, 0.87% and 0%.
In the case of `CC(=NNC(S)=Nc1ccccc1Cl)c1ccccn1`, the inhibition was 18.6% in assay [1], 19.6% in assay [2] and 12.2% in assay [3].
In the case of `Cc1ccc(C(C)C)c(Oc2cnc(NC(CO)c3ccccc3)nc2N)c1` (stereo unspecified), the inhibition in assay [1] came out at 9.07%; in assay [2], 8.83%; in assay [3] it was 8.45%.
For the compound `O=C(Nc1ccc(OC2CCN(Cc3ccsc3)C2)c(Cl)c1)c1ccco1` (stereo unspecified), the inhibition worked out at 0.28% in assay [1], 1.35% in assay [2] and 0.21% in assay [3].
For `O=C(CN1CCN(C(=O)c2ccco2)CC1)Nc1ccccc1Br`, the inhibition is -1.39% in assay [1], -1.64% in assay [2] and -3.97% in assay [3].
Turning to `Nc1ncc(-c2ccc3ncccc3c2)c(N)n1`, the inhibition amounted to 0.18% in assay [1], 0.97% in assay [2] and 1.18% in assay [3].
With `Nc1nc(O)c2c(n1)CCc1c(Br)cccc1-2`, the inhibition in assay [1] is -1.17%; in assay [2], -0.59%; in assay [3] it was -1.14%.
Turning to `Cn1c2c(c3ccccc31)CN(CCC1(c3ccc(Cl)c(Cl)c3)CN(C(=O)Cc3ccccc3)CCO1)CC2` (stereo unspecified), the inhibition in assay [1] is 2.23%; in assay [2], 3.84%; in assay [3], -1.01%.
The like results for `COc1ccc2nccc([C@@H](O)CN3CCC(NCc4cc5oc(=O)n(C)c5cc4F)CC3)c2c1` were, in that order, 0.9%, 0.07% and 0.86%.
Consider `N#Cc1ccccc1C1CCN(C2CCC(Nc3cc(-c4cccnc4)ccn3)CC2)CC1` (stereo unspecified), for which the inhibition is 2.02% in assay [1], 1.09% in assay [2] and 2.26% in assay [3].
Consider `CN1CCN(c2ccc(-c3cccc(NC(=O)c4ccc5ccccc5c4)c3)nn2)CC1`, for which the figures for the inhibition in assay [1], in assay [2] and in assay [3] were 14%, 10.9% and 7.19%, respectively.
As for `CCN(CC)CCNc1cc(C)nc(NC(=N)Nc2ccc(Cl)cc2)n1`, the values for the inhibition in assay [1], in assay [2] and in assay [3] were 6%, 6.42% and 5.89%, respectively.
The like results for `CC(=O)Nc1ccc(C(=O)Nc2cccc(-c3cccc(-c4nc5cccc(C)c5[nH]4)c3)c2)cn1` were, in that order, 4.29%, 3.64% and 1.41%.
With `N=C1N=C(N)NC2(CCCCC2)N1OCCCOc1cccc2ccccc12`, the inhibition in assay [1] came to 54.1%; in assay [2] it was 60%; in assay [3], 37.9%.
`CC(=O)Oc1c(C2CCN(CCCCNC(=O)c3ccc(-c4ccc(C#N)cc4)cc3)CC2)ccc2c1CCCC2`: the inhibition in assay [1] stood at 0.47%; in assay [2] it was 1.16%; in assay [3], 1.58%.

These data come from ChEMBL document CHEMBL3433997, “St. Jude Leishmania screening dataset” (2016).
